The list is not random: actives were taken first. Their share in the collection is about 14%.
Pf growth 96h – P. falciparum growth inhibition at 96 hours. 6.9% of 320,000 active. Potency, µM (top dose mostly 28.7 µM), without a hit: top-dose activity change, negative = inhibition, actives largely listed as inhibitors. P. falciparum luciferase reporter growth, 96 h; further: potency means the concentration at half of the fitted maximal effect
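Compounds incubated with erythrocytes infected by luciferase-expressing P. falciparum (2% hematocrit, 0.05% parasitemia final) for 96 hours, 37 C in 5% CO2. Growth inhibition scored as decreased luciferase luminescence.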
Giardia FBPA inh-1 – inhibitors of Giardia lamblia fructose-1,6-bisphosphate aldolase; A8B2U2; Potency, µM (titrated, usually from 59.6 µM), for inactives: at the highest dose activity, negative = inhibition, most hits filed as inhibitors; 0.71% of 290,000 active; purified Giardia FBPA; further: potency means the concentration at half of the fitted maximal effect; nearly all actives have a fitted effect of over 55% in size
Target sequence (A8B2U2 whole entry, looked up): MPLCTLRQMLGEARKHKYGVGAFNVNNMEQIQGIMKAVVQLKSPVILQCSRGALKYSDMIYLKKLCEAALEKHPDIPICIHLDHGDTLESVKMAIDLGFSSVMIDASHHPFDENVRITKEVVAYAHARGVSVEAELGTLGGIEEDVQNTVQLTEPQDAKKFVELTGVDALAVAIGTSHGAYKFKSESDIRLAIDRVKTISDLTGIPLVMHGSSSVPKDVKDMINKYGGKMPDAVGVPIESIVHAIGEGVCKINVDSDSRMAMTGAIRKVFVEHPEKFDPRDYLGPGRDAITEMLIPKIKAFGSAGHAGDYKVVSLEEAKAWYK
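Giardia FBPA (40 nM reagent) was preincubated 10 min at RT with compound (up to 57.5 uM final), then substrate plus GAPDH/TPI/NAD/arsenate coupling system with diaphorase/resazurin was added; resorufin fluorescence (525/598 nm) was read after 20 min.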
Sm TGR inh – inhibitors of Schistosoma mansoni thioredoxin glutathione reductase. Q962Y6. purified TGR, DTNB reduction, TNB absorbance 405 nm. Potency, µM (highest dose often 114 µM), inactives show top-dose activity change, negative = inhibition, hits mostly inhibitors. 3% of 360,000 active. AID 485364; further: potency means the concentration at half of the fitted maximal effect; nearly all actives have a fitted effect of over 60% in size
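First, TGR (20 nM dispensed) and NADPH were mixed with compound. Second, a 15 min room-temperature incubation followed. Third, further NADPH and then DTNB were added to start the reaction. Finally, TNB absorbance was monitored kinetically.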
Pf growth 48h – inhibits P. falciparum growth in the first generation, 48 h; 5.9% of 310,000 active; AID 504832; Potency, µM (series often up to 28.7 µM), without a hit: at the top dose activity change, negative = inhibition, actives largely listed as inhibitors; P. falciparum luciferase growth in erythrocytes, 48 h; further: potency means the concentration at half of the fitted maximal effect
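Luciferase-expressing parasites in RBCs, 2% Hct / 0.1% parasitemia final; RPMI 1640 + 0.5% Albumax; 37 C, 5% CO2, one generation; luminescence read-out, lower signal = inhibition.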
HCMV antiviral – inhibitors of human cytomegalovirus. activity change, negative = inhibition, % at 57.5 µM. AID 1259415. HFF cells, HCMV-luciferase reporter, 72 h; stronger effect = lower value. 4.5% of 410,000 active; in the data active means activity change below about -60%; inconclusive means no clear call, values can overlap the other calls; inactive means above about -39%
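Luciferase read-out from HCMV-luciferase-infected HFFs (MOI 1 PFU/cell) 72 h post infection at 37C; compounds added after 16 h cell attachment; activity normalized between buffer-only basal and Salinomycin (10uM) inhibitor controls.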
Giardia growth – Giardia lamblia growth inhibition. shares compounds with Giardia FBPA inh-1. Giardia lamblia trophozoite growth inhibition. AID 2785. 5% of 1,500 active. Potency, µM (doses to about 57.5 µM), for the others: at the highest dose activity change, negative = inhibition, most hits filed as inhibitors;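 further: potency means the concentration at half of the fitted maximal effect; trophozoites exposed to compound for 48 h at 37 °C; nearly all actives have a fitted effect of over 70% in size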
Mammalian tox – counter-screen for Giardia aldolase inhibitors: mammalian cell toxicity. AID 2786. 4% of 1,500 active. shares compounds with Giardia FBPA inh-1. Potency, µM (doses to about 57.5 µM), without a hit: top-dose viability change, negative = toxicity, actives largely listed as inhibitors. mammalian cell viability counter-screen, qHTS;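 further: Chinese hamster ovary cells used as mammalian cytotoxicity surrogate; viability measured as cellular ATP by luminescence; potency means the concentration at half of the fitted maximal effect; compound exposure lasted 48 h before reading; nearly all actives have a fitted effect of over 60% in size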
Giardia FBPA inh-2 – confirmation of Giardia fructose-bisphosphate aldolase inhibitors. 5% of 1,500 active. purified Giardia aldolase enzyme activity, qHTS. shares compounds with Giardia FBPA inh-1. Potency, µM (series often up to 57.5 µM), inactives show at the highest dose activity change, negative = inhibition, actives largely listed as inhibitors; further: potency means the concentration at half of the fitted maximal effect; nearly all actives have a fitted effect of over 45% in size
Rabbit FBPA inh – blocks rabbit muscle aldolase in Giardia aldolase selectivity test. shares compounds with Giardia FBPA inh-1. Rabbit muscle FBPA enzyme inhibition, selectivity counter-screen. Potency, µM (highest dose often 57.5 µM), for inactives: top-dose activity, negative = inhibition, actives largely listed as inhibitors. 4% of 1,500 active; further: potency means the concentration at half of the fitted maximal effect; nearly all actives have a fitted effect of over 60% in size
Target sequence (P00883 whole entry, looked up): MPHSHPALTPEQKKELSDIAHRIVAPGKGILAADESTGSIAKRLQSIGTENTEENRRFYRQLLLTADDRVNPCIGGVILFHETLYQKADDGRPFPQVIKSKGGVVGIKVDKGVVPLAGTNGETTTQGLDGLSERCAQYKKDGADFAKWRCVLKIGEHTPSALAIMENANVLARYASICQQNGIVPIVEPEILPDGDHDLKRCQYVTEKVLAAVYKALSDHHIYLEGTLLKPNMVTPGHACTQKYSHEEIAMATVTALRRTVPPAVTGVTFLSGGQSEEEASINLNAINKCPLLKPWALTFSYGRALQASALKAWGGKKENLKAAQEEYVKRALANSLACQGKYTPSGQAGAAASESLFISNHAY
GAPDH coupling – GAPDH inhibition flagged for Giardia aldolase hits. AID 2795. 6% of 1,500 active. GAPDH coupling enzyme counterscreen, biochemical, qHTS. Potency, µM (series often up to 57.5 µM), for the others: at the top dose activity change, negative = inhibition, hits mostly inhibitors. shares compounds with Giardia FBPA inh-1; further: potency means the concentration at half of the fitted maximal effect; nearly all actives have a fitted effect of over 55% in size
An asterisk follows results filed as active; ? = inconclusive; . = no result given; [ ] = another dose, or the depositor's remark. Unless noted, the call rests on the fitted dose curve; in most records, active means well fitted curve in the direction sought with a large enough effect; inconclusive means small, poorly fitted or top-dose-only effect, or another doubt; inactive means no such curve, though single readings can be large; an effect the other way counts as inactive or inconclusive. On the % scale 0 is the no-effect control and ±100 the full control effect.

SMILES	Pf growth 96h	Giardia FBPA inh-1	Sm TGR inh	Pf growth 48h	HCMV antiviral	Giardia growth	Mammalian tox	Giardia FBPA inh-2	Rabbit FBPA inh	GAPDH coupling
COc1ccc(S(=O)(=O)NCc2ccc3c(c2)CCN3C(=O)c2ccc(C)cc2)cc1Cl	.	.	0.0%	.	-26.0	.	.	.	.	.
COc1ccccc1N1CCN(C(C)C(=O)N2CC(C)OC(C)C2)CC1 (centres undefined)	11.6%	5.61µM*	-2.0%	5.9%	22.7	9.3%[10.4 µM]	4.0%	-4.7%	-7.5%	5.0%
NNc1n[nH]c(=S)n1N	-16.2%	1.77µM*	-18.3%	?	-21.0	20.2%[38.3 µM]	-3.8%	16.3µM*	18.3µM*	18.3µM*
COc1ccc(S(=O)(=O)N2CCCCC2)cc1NC(=O)CN1CCN(C(C)=O)CC1	-0.2%	0.1%	-11.3%	?	?	.	.	.	.	.
CCOc1ccc(/C=N/NC(=O)c2nnn(-c3nonc3N)c2-c2ccc(OCC)cc2)cc1	-2.8%	6.5%	3.3%	0.0%	25.8	.	.	.	.	.
COc1ccc(C(=O)Nc2cc(C)nn2-c2nc3ccccc3[nH]2)c(OC)c1	-131.3%	17.7µM*	6.2%	?	-63.5*	0.4%	?	0.9%	6.3%	-3.3%
CCOC(=O)C(C)Sc1nc(-c2ccccn2)ncc1OC (centres undefined)	3.29µM*	15.8µM*	4.2%	13.1µM*	-21.3	?	-28.2%	-11.7%	-10.7%	?
Cc1ccc(F)c(C2C3C=CCCC3(C)C(=O)N2Cc2ccccc2)c1 (centres undefined)	.	20.6%	.	.	.	.	.	.	.	.
O=C(NC1CCCc2ccccc21)c1ccc2c(c1)sc1nc(-c3ccccc3)cn12 (centres undefined)	.	.	3.1%	.	.	.	.	.	.	.
CC1=C(c2ccc(NN=C(C#N)C#N)cc2)NNC(=O)C1	-16.7%	.	.	0.8%	.	.	.	.	.	.
Cc1ccc(OCCOCCN2CCCCC2)c([N+](=O)[O-])c1	-24.3%	19.9µM*	.	?	?	27.6%	-11.1%	-6.7%	3.0%	4.3%
COC(=O)c1ccc2c(=O)n(CCCCCC(=O)NC3CCCCC3)c(=O)[nH]c2c1	.	.	.	.	-21.6	.	.	.	.	.
O=C(/C=C/c1ccc(Cl)cc1)NC(=S)N1C[C@H]2C[C@H](C1)c1cccc(=O)n1C2	-13.4%	7.08µM*	-5.4%	2.1%	21.0	-21.9%	15.1%	3.6%	5.2%	3.6%
CN(C)c1ccc(C=NN2CCCCCC2)cc1	.	.	.	.	9.5	.	.	.	.	.
COc1cccc(COC(=O)c2ccc(-c3nnn(Cc4cccc(OC)c4)n3)cc2)c1	.	.	0.3%	.	5.1	.	.	.	.	.
O=C(COc1ccc2ccc(=O)oc2c1)N1CCN(C(=O)C2COc3ccccc3O2)CC1 (centres undefined)	?	-1.1%	-29.8%	?	12.3	.	.	.	.	.
Cc1cc(NC(=O)CC#N)n(-c2nc3ccccc3[nH]2)n1	?	15.8µM*	14.2%	?	224.4	-7.6%	-16.4%	0.4%	3.5%	6.6%
N/C(=N\OC(=O)c1ccc(Cl)cc1Cl)c1ccc(Cl)cc1	-94.1%	1.3%	-2.3%	347.3%	?	.	.	.	.	.
Cc1nnc(N/N=C\c2ccc(-c3cccc(C(=O)O)c3)o2)n1N	31.3%	8.89µM*	4.0%	194.2%	10.4	-52.8%	-6.2%	?	?	?
CC(=O)Nc1c(Br)cc2c(c1Br)C(=O)c1ccccc1-2	.	.	.	.	26.0	.	.	.	.	.
COc1cccc(N2CCN(S(=O)(=O)c3ccc(-c4ccno4)cc3OC)CC2)c1	.	.	-0.7%	.	-20.5	.	.	.	.	.
Cc1cc(NC(=O)c2sccc2C)n(-c2nc3ccccc3[nH]2)n1	?	15.8µM*	.	?	-70.1*	?	?	2.1%	1.2%	0.0%
C=CCN(CC#CCOc1ccccc1OC)CC=C	35.2%	19.9µM*	-1.8%	25.6%[5.75 µM]	.	0.0%[10.4 µM]	7.9%	5.0%	14.6%	0.9%
COC/C=C/C1=CC2=CC(=O)C(C)(OC(=O)c3cnc4ccccc4n3)C(=O)C2=CN1CCN1CCOCC1 (centres undefined)	9.28µM*	15.8µM*	14.1µM*	?	-16.9	-19.0%	-5.4%	?	?	?
COC(=O)C1CCN(C(c2ccccc2Cl)c2sc3nc(-c4ccco4)nn3c2O)CC1 (centres undefined)	.	.	7.0%	.	10.1	.	.	.	.	.
SMILES	Pf growth 96h	Giardia FBPA inh-1	Sm TGR inh	Pf growth 48h	HCMV antiviral	Giardia growth	Mammalian tox	Giardia FBPA inh-2	Rabbit FBPA inh	GAPDH coupling
O=C(Nc1ccc2[nH]ccc2c1)c1cccs1	423.8%	-1.7%	8.6%	151.8%	59.1	.	.	.	.	.
COc1ccc(OC)c(NC(=O)CSc2nc3ccccc3c(=O)n2CC2CCCO2)c1 (centres undefined)	?	-12.3%	4.3%	?	-29.6	.	.	.	.	.
O=C(NCCc1csc(-c2ccc(F)cc2)n1)c1cccc(F)c1	.	.	7.3%	.	-38.0	.	.	.	.	.
COc1cc(NC(=O)CSc2nc3ncnc(N)c3[nH]2)c(C(=O)O)cc1OC	13.6%	11.2µM*	-15.0%	24.7%	37.3	5.6%	-13.6%	-1.6%	2.3%	2.3%
COCCn1c(C)c(C)c2c(NCCc3ccccc3)ncnc21	122.1%	28.2µM*	-12.5%	34.0%	-98.7*	-28.5%	?	1.4%	1.4%	12.4%
O=c1c(O)cccc2cc(O)c(O)c(O)c12	?	14.1µM*	8.91µM*	8.7%	-26.7	-16.5%[38.3 µM]	-18.2%	10.3µM*	16.3µM*	36.6µM*
O=C(NC(=S)Nc1ccc(Cl)cn1)c1cc([N+](=O)[O-])ccc1N1CCOCC1	60.8%	14.1µM*	12.1%	?	-9.7	14.8%	18.1%	2.9%	-2.8%	11.4%
O=C(O)COc1ccccc1C(Nc1cccnc1)c1cc(Cl)c2cccnc2c1O (centres undefined)	1.2%	17.7µM*	1µM*	13.8%	.	29.6%	11.4%	-16.5%	-6.2%	2.9%
CC(C)(C)OC(=O)N1C[C@H](O)C[C@H]1C(=O)OCC(=O)c1ccc([N+](=O)[O-])cc1	51.6%	.	-22.0%	42.8%	-13.0	.	.	.	.	.
O=C(Nc1ccccc1N1CCCC1)c1cc2ccccc2o1	1.0%	15.4%	-19.7%	?	79.0	.	.	.	.	.
